# Data taken from PMC12136788.
# Positions count from the first letter of the chain named. In all, about 5,800 sequences were measured (“enrichment r”: median about 0.54, highest 2% from about 16 on). This excerpt belongs to a sample that is enriched for the highest values.
# B1: chrX:48700291:48700392:+|CDS|ENSG00000101945|unk|FALSE|unique (ssRNA)
# RNA: GGGAGUUCUACAGUCCGACGAUCGCUCCGUCGCUGGGAGCAGGAGCUCAAUGCCAAGCGCAGCCAUCUGGGACGCAUCACUGUAGAGAAUGAGGUGGACCUGGACGGCCCUCCGCGGGCCUUCGUGUACAUCAAUGAGUACCGCAACAGAGGAUUGAGCAUCA
# B2: chr20:13714314:13714426:-|3pUTR|ENSG00000089048|unk|total|mutant (ssRNA)
# RNA: GGGAGUUCUACAGUCCGACGAUCUUUUUCCCGCCAUAAAGGAUGGAAGUCAAGAACUUUUUGUUGUUCCGUCAUGUUAAGUACCGUUUAUGAAAUUAACUUGUAAAUAAAAGUGUAAAAUAUUUUCAUUAUUUUGUACCGCACCAACAGAGGAUUGAGCAUCA
# B3: chr2:206311781:206311882:+|3pUTR|ENSG00000204186|unk|FALSE|unique (ssRNA)
# RNA: GGGAGUUCUACAGUCCGACGAUCUAGUGUUUAGAGUCCUUUCAUUUUAAGAUUCAGAAACAGCCUUUGUCCAACAUUUUCUGUAGAAGAACUUCAUCUUAAUUUAUGUCACAAAAUAAUUUAGCACCGUAUAUAGAAUUUUGUCAACAGAGGAUUGAGCAUCA
# B4: chr20:13714314:13714426:-|3pUTR|ENSG00000089048|unk|FALSE|unique (ssRNA)
# RNA: B2 RNA with C30U, C31A, C68U, C69A, C83U, C84A, C138U, C139A
# B5: chr10:121957106:121957207:-|3pUTR|ENSG00000107672|msi1|FALSE|bound_elsewhere (ssRNA)
# RNA: GGGAGUUCUACAGUCCGACGAUCUGUAUCGUACAUAUUGUAUGAUUCAACAUUUUUAAAGGCAGAUUGUUUUUAGUAAAAUGUAGCUUUUGAUAGUUAAUAAAUUUGUCAUGGUUGUCUUUGAUUAAAGGAAACUCACCGCCACAACAGAGGAUUGAGCAUCA
# B6: chr8:30995801:30996592:-|three_prime_utr|ENSG00000172733|control|control|control (ssRNA)
# RNA: GGGAGUUCUACAGUCCGACGAUCUUGUUUUUUUUAAUUCAUCAAGCCUUUCGUUUUCAAACCACCAUUUGUCAGCCUUGAGGUAGAGAGACAUAUAGAUUUGAAAAUACUUUCUUAAGAGAUCAUGUAACUAUAUAACUCUGACAACAGAGGAUUGAGCAUCA
# B7: ENSG00000198589:be:win_9051|3pUTR|ENSG00000198589|bound_else_gene|NA|bound_elsewhere_windowed (ssRNA)
# RNA: GGGAGUUCUACAGUCCGACGAUCGUAAAUGUAAUUUAAAACAUCUCAAUUAAGUCUGUCUAUCAAUAUUGUUCUUCAAGCAUGUUUUAGACCUAGAAAAGUAUGGUUUGGGGGAGGCUAUUUUAUUGUGUGGUUAGCACAAGGCAACAGAGGAUUGAGCAUCA
# B8: chr11:69651696:69651723:+|3pUTR|ENSG00000110092|msi1_unk|total|mutant (ssRNA)
# RNA: GGGAGUUCUACAGUCCGACGAUCGAGGAUCCGGUUCCAUCCUUUACGUGUUUAAAAAAAAGCAUAAAAACAUUUUAAAAACACCGAAAAAUUCAGCAAACCAUUUUUAAAGCCGAAGAGGGUUUCCGGCCGAAAAACAUAUUCCAACAGAGGAUUGAGCAUCA
# B9: chr11:69651696:69651723:+|3pUTR|ENSG00000110092|msi1_unk|FALSE|overlapping (ssRNA)
# RNA: B8 RNA with C30U, C31A, C83U, C84A, C112U, C113A, C125U, C126A, C129U, C130A
# B10: chr11:69651733:69651797:+|3pUTR|ENSG00000110092|msi1_unk|FALSE|overlapping (ssRNA)
# RNA: GGGAGUUCUACAGUCCGACGAUCAAAACAUUUUAAAAACAUAGAAAAAUUCAGCAAACCAUUUUUAAAGUAGAAGAGGGUUUUAGGUAGAAAAACAUAUUCUUGUGCUUUUCCUGAUAAAGCACAGCUGUAGUGGGGUUCUAGCAACAGAGGAUUGAGCAUCA
# B11: chr21:14371318:14371404:-|3pUTR|ENSG00000155304|msi1_unk|FALSE|overlapping (ssRNA)
# RNA: GGGAGUUCUACAGUCCGACGAUCUAUGAAUAACAAUCUGAAGUCUUUUCAUAAAAAAAAUUAAUAAACUUUAGUUGUACAUUUAGCCAGUGUUAUUUGAAGUAUGUAACUUUUAAAAUAUUAAGUGUCUUGUAUGAUUAGAAUCAACAGAGGAUUGAGCAUCA
# B12: chr2:206311781:206311882:+|3pUTR|ENSG00000204186|unk|total|mutant (ssRNA)
# RNA: B3 RNA with U24C, A25C, U31C, A32C, U83C, A84C, U121C, A122C, U133C, A134C
# B13: chr10:121957106:121957207:-|3pUTR|ENSG00000107672|msi1|total|mutant (ssRNA)
# RNA: B5 RNA with U73C, A74C, U83C, A84C, U93C, A94C
# B14: ENSG00000150403:stop:overlap|stop_codon|ENSG00000150403|stop_codon|NA|stop_codon (ssRNA)
# RNA: GGGAGUUCUACAGUCCGACGAUCUGUCCAGGUUCCUCAUGGGCAGUGCUCGGGGUGACAAAGAAGGCAACAGAACAGCCCUCUAGCAGAGCGUCAGUGCAGUCGUGUUAUCCCGGCUUUUACAGAAUAUUCUUGUCCUAUUUUCAACAGAGGAUUGAGCAUCA
# B15: chr1:37566712:37566813:+|3pUTR|ENSG00000163879|unk|FALSE|unique (ssRNA)
# RNA: GGGAGUUCUACAGUCCGACGAUCGCUUUAUUUCCCUAGCACUGGUGAAGGGCUUCAACUGUCAAACCUCAGAACAAAUGCAUUAGGGCCUUAGAAAUGUCAAUGGGGCAGGAAGAAAACACAAUUUCUAACUGCCUGUUUUUGCAACAGAGGAUUGAGCAUCA
# B16: chr16:16142165:16142266:+|3pUTR|ENSG00000103222|msi1|total|mutant (ssRNA)
# RNA: GGGAGUUCUACAGUCCGACGAUCAUUGAUGUGGGGUAAAUAUUAAGGAGAUGGCCUCAUGGGAAUUUGACCUUGACCCGAAACCGAGACUGAGAGUGAGCAACCAGCUGGAAGGUACUAUGCCAGUCCCCGCAGAAAAAUGUGCAACAGAGGAUUGAGCAUCA
# B17: chr20:4701031:4701132:+|3pUTR|ENSG00000171867|msi1|total|mutant (ssRNA)
# RNA: GGGAGUUCUACAGUCCGACGAUCCACCGUUUCUGUAAUUGGCUUUUGAAUCAAAGAACCGGGAGACAAUCUAAAAAAUAUCUCCGGUUGGAGAUGACAGAAAUAUGAUUGAUUUGAAGUGGAAAAAGAAAUUCUGUUAAUGUUCAACAGAGGAUUGAGCAUCA
# B18: chr19:21059139:21059240:+|3pUTR|ENSG00000118620|unk|total|mutant (ssRNA)
# RNA: GGGAGUUCUACAGUCCGACGAUCGUAAAAAUGAAAAUAUUUAAUCCAAAAUUAAGUCUAUGUAAAUAUCAGAGAAUUUACUGCCGAAAUAUAUAAGGCACUGAGACUUCAGAUAUUAUACUAAAUCAGAGUGCUGAGUACCGACAACAGAGGAUUGAGCAUCA
# B19: chr17:42200006:42200107:-|3pUTR|ENSG00000173757|unk|total|mutant (ssRNA)
# RNA: GGGAGUUCUACAGUCCGACGAUCAAGCUGCCGUUUGCCUUGGCUUGGUUUCAUACACUGAUUUAUUUUUCUAUGCCAGGCAGCCGAGUCUCUCUGCCUCUGAGGAGCAGGCUACCCGCAUCCCACUCAGCCCCUCCCUACCCCCAACAGAGGAUUGAGCAUCA
# B20: chr20:3582170:3582271:+|CDS|ENSG00000088812|msi1|FALSE|bound_elsewhere (ssRNA)
# RNA: GGGAGUUCUACAGUCCGACGAUCGGCCUUCGGAAGAUCAAUGUGUCCUACUGGUGCUGGGAAGAUAUGUCCCCAUUUACAAAUAGUUUACUACAGUGGAUGCCGUCUGAGCCCAGUGAUGCUGGAUUCUGUGGAAUUUUAUCACAACAGAGGAUUGAGCAUCA
# B21: chr3:10101824:10101929:+|3pUTR|ENSG00000144554|unk|total|mutant (ssRNA)
# RNA: GGGAGUUCUACAGUCCGACGAUCAAAAUCUCUGAGUCAUGAUUCUGGACUUUGGGAGCCCGUUUUGAAACUCUGAUUUAUUGCCGAACUCCGGCUUGUACCAAUUUUACAAAUAAAUUCUGUUCUAAGUUCUGCCUCAGUUGCCAACAGAGGAUUGAGCAUCA
# B22: ENSG00000166086:stop:overlap|stop_codon|ENSG00000166086|stop_codon|NA|stop_codon (ssRNA)
# RNA: GGGAGUUCUACAGUCCGACGAUCUCCUGCUGCUGCUUUUCAGGGAGUCAAGUCUAGUCUGCUUUCCAAGGCUGCAUUCUAAGUAGUGAAGCCUCAACUUCAUAUUUACCUAAAGCAGGACACCACACUCUUCCCCUGGCAGCCCAACAGAGGAUUGAGCAUCA
# Target: MSI1 full-length (mouse, UniProt Q61474 1-362)
# Test: nsRBNS (natural sequence RNA bind-n-seq); RBNS binding buffer (assumed for nsRBNS): 25 mM Tris pH 7.5, 150 mM KCl, 3 mM MgCl2, 0.01% Triton X-100, 500 ug/ml BSA, 20 U/ml SUPERase-In, 4 C; UNK is unkempt and MSI1 is Musashi-1; names of the RNAs are library labels; protein concentration not given here; high values mean tight binding
# Sequence of MSI1 full-length (Q61474 whole entry): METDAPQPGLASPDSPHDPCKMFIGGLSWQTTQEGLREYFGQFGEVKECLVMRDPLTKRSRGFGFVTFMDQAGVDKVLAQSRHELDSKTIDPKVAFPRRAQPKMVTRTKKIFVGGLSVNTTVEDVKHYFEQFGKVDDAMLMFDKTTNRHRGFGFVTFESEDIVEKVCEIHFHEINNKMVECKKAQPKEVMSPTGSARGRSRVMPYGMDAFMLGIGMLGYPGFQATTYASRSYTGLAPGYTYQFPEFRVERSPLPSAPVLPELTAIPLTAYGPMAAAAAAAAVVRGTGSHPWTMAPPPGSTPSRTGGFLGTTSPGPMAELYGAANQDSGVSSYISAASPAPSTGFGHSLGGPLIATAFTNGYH
row,Binder,binding signal [enrichment R]
1,B1,0.398
2,B2,0.796
3,B3,16.7
4,B4,58.4
5,B5,17.9
6,B6,0.712
7,B7,3.05
8,B8,0.383
9,B9,17.8
10,B10,13.6
11,B11,6.15
12,B12,0.669
13,B13,0.237
14,B14,0.829
15,B15,0.39
16,B16,0.411
17,B17,0.277
18,B18,4.16
19,B19,0.705
20,B20,0.86
21,B21,0.338
22,B22,0.461
